Of roughly 7,900 targets only a part is listed; those with a hit were picked by preference. About 0.6% of all pairs of compound and target were hits. Unmarked numbers belong to inactive results.
Tests used:
Experiment in all cases: log2 fold change, soluble protein after heating vs DMSO (PISA); higher = thermal stabilisation; K562 cells, 10 uM, 30 min; active = over 0.2 and 3.5 SD of the protein, either way, in both replicates (recomputed)
saracatinib = compound: CN1CCN(CCOc2cc(OC3CCOCC3)c3c(Nc4c(Cl)ccc5c4OCO5)ncnc3c2)CC1 [saracatinib]
Procedure, shortened: (§1)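 K562 cells (2×10^6 cells/mL) were treated with 10 μM compound for 30 min, and aliquots were heated for 3 min over 48°C-58°C. Pooled aliquots were extracted in PBS with 0.5% NP-40 at 4°C, and the supernatant after 21,000xg for 90 min was measured by TMTpro 16plex LC-MS/MS with channel sums equalised. Reported thermal stability, relative to control samples and from duplicates, is a log2 fold change.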

sotrastaurin = compound: CN1CCN(c2nc(C3=C(c4c[nH]c5ccccc45)C(=O)NC3=O)c3ccccc3n2)CC1 [sotrastaurin]
Procedure, shortened: as §1

alvocidib = compound: CN1CC[C@H](c2c(O)cc(O)c3c(=O)cc(-c4ccccc4Cl)oc23)[C@H](O)C1 [alvocidib]
Procedure, shortened: as §1

Tubastatin A = compound: CN1CCc2c(c3ccccc3n2Cc2ccc(C(=O)NO)cc2)C1 [Tubastatin A]
Procedure, shortened: as §1

[1] = compound: CNC(=O)C1=CC=CC=C1NC2=NC(=NC=C2Cl)NC3=C(C=C(C=C3)N4CCOCC4)OC
Procedure, shortened: as §1

defactinib = compound: CNC(=O)c1ccc(Nc2ncc(C(F)(F)F)c(NCc3nccnc3N(C)S(C)(=O)=O)n2)cc1 [defactinib]
Procedure, shortened: as §1

rucaparib = compound: CNCc1ccc(-c2[nH]c3cc(F)cc4c3c2CCNC4=O)cc1 [rucaparib]
Procedure, shortened: as §1

[2] = compound: CNc1nc(-c2ccc3c(N)n[nH]c3c2)cc(N2C[C@@H](C(=O)NC3CCCCC3)CC[C@H]2C)n1
Procedure, shortened: as §1

encorafenib = compound: COC(=O)N[C@@H](C)CNc1nccc(-c2cn(C(C)C)nc2-c2cc(Cl)cc(NS(C)(=O)=O)c2F)n1 [encorafenib]
Procedure, shortened: as §1

[3] = compound: COC(=O)[C@H](CCSC)NC(=O)C1=C(C=C(C=C1)NC[C@H](CS)N)C2=CC=CC=C2
Procedure, shortened: as §1

[4] = compound: COC1=CC=C(C=C1)CN2C=CC3=C2C=C(C=C3)C(=O)NO
Procedure, shortened: as §1

filanesib = compound: CON(C)C(=O)N1N=C(c2cc(F)ccc2F)S[C@@]1(CCCN)c1ccccc1 [filanesib]
Procedure, shortened: as §1

zotarolimus = compound: CO[C@H]1C[C@@H]2CC[C@@H](C)[C@@](O)(O2)C(=O)C(=O)N2CCCC[C@H]2C(=O)O[C@H]([C@H](C)C[C@@H]2CC[C@H](n3cnnn3)[C@H](OC)C2)CC(=O)[C@H](C)/C=C(\C)[C@@H](O)[C@@H](OC)C(=O)[C@H](C)C[C@H](C)/C=C/C=C/C=C/1C [zotarolimus]
Procedure, shortened: as §1

idasanutlin = compound: COc1cc(C(=O)O)ccc1NC(=O)[C@@H]1N[C@@H](CC(C)(C)C)[C@](C#N)(c2ccc(Cl)cc2F)[C@H]1c1cccc(Cl)c1F [idasanutlin]
Procedure, shortened: as §1

alisertib = compound: COc1cc(Nc2ncc3c(n2)-c2ccc(Cl)cc2C(c2c(F)cccc2OC)=NC3)ccc1C(=O)O [alisertib]
Procedure, shortened: as §1

[5] = compound: COc1cc2nc(-c3cc(F)ccc3O)nc(N[C@@H]3CNC[C@H]3C(C)(C)O)c2cc1OC
Procedure, shortened: as §1

gefitinib = compound: COc1cc2ncnc(Nc3ccc(F)c(Cl)c3)c2cc1OCCCN1CCOCC1 [gefitinib]
Procedure, shortened: as §1

[6] = compound: COc1cccc2cc(-c3nc([C@H]4CC[C@H](C(=O)O)CC4)n4ncnc(N)c34)[nH]c12
Procedure, shortened: as §1

lapatinib = compound: CS(=O)(=O)CCNCc1ccc(-c2ccc3ncnc(Nc4ccc(OCc5cccc(F)c5)c(Cl)c4)c3c2)o1 [lapatinib]
Procedure, shortened: as §1

pictilisib = compound: CS(=O)(=O)N1CCN(Cc2cc3nc(-c4cccc5[nH]ncc45)nc(N4CCOCC4)c3s2)CC1 [pictilisib]
Procedure, shortened: as §1

Sequence of UniProt Q9H3P2 (Q9H3P2 whole entry, looked up): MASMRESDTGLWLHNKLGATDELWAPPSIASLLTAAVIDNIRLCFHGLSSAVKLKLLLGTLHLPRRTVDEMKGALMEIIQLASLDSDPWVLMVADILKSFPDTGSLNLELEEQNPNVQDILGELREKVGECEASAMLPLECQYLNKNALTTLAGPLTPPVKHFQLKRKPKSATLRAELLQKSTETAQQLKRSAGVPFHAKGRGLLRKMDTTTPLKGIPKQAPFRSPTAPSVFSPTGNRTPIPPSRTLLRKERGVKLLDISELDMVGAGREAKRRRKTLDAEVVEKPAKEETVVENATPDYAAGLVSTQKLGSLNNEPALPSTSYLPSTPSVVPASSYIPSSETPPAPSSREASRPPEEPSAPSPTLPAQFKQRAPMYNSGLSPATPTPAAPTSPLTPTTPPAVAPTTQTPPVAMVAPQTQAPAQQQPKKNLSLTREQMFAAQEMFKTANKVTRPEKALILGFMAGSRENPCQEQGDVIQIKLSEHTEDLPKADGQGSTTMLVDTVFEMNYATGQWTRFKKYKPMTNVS
Sequence of UniProt Q9UMY1 (Q9UMY1 whole entry, looked up): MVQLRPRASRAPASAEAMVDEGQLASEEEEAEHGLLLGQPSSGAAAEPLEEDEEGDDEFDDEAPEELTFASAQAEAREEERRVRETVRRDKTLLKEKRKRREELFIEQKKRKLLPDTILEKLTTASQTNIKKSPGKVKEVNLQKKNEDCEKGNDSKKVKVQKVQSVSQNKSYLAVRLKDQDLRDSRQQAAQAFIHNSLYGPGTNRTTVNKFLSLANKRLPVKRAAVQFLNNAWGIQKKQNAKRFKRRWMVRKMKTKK
Sequence of UniProt O95169 (O95169 whole entry, looked up): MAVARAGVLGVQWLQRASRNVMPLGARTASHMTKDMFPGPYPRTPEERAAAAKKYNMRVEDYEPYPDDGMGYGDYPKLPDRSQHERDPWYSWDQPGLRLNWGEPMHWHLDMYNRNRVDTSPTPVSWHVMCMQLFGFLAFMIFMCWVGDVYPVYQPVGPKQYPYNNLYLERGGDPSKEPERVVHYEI
Sequence of UniProt Q330K2 (Q330K2 whole entry, looked up): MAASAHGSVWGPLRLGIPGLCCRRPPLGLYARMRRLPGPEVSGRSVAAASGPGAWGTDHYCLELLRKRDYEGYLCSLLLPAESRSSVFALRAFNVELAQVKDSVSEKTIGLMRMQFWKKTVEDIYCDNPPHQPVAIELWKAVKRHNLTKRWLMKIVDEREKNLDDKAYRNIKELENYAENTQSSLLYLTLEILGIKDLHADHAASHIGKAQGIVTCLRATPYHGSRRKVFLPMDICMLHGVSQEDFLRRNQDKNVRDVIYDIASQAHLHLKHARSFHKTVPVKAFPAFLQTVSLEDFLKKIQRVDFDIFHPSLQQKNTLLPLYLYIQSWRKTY
Sequence of UniProt Q9NZT2 (Q9NZT2 whole entry, looked up): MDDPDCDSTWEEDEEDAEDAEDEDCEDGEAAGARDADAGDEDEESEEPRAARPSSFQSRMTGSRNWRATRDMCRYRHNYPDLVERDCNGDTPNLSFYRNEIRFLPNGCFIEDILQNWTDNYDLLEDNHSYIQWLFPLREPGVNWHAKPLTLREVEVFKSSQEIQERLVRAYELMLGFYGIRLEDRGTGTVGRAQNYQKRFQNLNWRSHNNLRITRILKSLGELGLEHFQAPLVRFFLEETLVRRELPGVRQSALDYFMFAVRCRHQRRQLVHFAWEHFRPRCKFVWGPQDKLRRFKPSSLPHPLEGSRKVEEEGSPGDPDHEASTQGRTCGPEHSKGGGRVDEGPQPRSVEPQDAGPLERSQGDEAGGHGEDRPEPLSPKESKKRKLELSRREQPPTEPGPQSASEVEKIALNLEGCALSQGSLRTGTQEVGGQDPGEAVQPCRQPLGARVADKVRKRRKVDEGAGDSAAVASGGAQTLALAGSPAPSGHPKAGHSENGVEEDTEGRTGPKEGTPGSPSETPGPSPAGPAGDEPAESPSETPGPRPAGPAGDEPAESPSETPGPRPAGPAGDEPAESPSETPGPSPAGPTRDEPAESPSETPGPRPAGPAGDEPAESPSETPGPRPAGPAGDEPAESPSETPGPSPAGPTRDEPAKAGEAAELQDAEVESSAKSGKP
Sequence of UniProt Q9BRP4 (Q9BRP4 whole entry, looked up): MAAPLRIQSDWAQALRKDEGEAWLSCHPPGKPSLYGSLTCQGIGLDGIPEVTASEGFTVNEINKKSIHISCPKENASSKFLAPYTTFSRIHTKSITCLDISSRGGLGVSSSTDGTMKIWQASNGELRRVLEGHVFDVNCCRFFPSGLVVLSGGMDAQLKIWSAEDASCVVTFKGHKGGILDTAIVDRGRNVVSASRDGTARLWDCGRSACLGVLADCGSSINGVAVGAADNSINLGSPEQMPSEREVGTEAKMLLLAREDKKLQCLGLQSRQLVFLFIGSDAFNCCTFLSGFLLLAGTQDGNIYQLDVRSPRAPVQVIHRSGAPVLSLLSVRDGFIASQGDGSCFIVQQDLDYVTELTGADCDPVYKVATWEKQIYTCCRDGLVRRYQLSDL
Sequence of UniProt P84157 (P84157 whole entry, looked up): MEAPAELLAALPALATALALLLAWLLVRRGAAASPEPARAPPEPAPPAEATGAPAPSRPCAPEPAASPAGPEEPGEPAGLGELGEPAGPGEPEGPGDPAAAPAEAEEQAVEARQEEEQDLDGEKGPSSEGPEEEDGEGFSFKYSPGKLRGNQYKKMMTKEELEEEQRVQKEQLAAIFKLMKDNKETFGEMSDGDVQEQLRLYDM
Sequence of UniProt Q9BS92 (Q9BS92 whole entry, looked up): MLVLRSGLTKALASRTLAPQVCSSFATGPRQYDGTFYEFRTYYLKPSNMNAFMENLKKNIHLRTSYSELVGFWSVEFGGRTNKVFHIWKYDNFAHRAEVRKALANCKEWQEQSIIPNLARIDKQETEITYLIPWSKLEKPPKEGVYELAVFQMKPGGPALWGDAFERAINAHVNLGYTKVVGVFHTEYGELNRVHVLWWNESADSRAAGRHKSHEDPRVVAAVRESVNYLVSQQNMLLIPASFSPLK
Sequence of UniProt Q8N573 (Q8N573 whole entry, looked up): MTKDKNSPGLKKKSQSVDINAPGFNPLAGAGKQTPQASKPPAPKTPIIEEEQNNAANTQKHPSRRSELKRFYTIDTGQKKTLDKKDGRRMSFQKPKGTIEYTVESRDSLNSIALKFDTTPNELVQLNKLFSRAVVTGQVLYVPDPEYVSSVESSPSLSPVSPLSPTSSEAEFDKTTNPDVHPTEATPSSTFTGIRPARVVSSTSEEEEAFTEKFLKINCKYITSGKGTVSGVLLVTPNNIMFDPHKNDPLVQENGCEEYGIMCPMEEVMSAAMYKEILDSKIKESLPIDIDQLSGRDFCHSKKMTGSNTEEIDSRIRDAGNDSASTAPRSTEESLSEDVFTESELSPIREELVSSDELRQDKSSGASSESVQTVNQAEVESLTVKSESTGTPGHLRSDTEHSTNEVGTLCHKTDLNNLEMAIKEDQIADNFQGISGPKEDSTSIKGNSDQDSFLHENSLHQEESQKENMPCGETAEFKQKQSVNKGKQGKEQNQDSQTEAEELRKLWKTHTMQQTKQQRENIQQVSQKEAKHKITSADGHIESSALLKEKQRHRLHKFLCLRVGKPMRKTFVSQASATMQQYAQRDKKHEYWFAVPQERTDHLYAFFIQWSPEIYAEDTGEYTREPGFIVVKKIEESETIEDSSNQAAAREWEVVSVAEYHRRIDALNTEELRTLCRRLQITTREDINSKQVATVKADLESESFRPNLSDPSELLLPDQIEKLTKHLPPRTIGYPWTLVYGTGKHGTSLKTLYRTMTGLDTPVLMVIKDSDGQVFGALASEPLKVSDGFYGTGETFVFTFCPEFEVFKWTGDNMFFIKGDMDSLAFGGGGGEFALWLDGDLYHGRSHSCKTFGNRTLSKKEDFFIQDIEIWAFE
Sequence of UniProt Q96IV0 (Q96IV0 whole entry, looked up): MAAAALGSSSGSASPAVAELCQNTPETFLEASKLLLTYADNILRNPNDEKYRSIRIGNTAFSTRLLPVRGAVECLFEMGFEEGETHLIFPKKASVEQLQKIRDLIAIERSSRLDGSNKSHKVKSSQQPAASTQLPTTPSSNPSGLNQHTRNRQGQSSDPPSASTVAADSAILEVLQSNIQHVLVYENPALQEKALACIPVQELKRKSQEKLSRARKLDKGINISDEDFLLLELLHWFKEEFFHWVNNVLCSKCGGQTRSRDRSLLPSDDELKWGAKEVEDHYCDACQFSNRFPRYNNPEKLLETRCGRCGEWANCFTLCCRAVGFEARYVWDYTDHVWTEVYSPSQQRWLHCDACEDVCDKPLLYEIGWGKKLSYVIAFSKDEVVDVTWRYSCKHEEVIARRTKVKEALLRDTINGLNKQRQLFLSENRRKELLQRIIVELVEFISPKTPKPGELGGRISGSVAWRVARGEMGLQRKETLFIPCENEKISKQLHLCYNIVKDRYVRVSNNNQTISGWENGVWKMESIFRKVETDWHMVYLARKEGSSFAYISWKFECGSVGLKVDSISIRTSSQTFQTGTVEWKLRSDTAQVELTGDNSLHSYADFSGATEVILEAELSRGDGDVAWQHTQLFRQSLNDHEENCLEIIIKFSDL
Sequence of UniProt Q86WC4 (Q86WC4 whole entry, looked up): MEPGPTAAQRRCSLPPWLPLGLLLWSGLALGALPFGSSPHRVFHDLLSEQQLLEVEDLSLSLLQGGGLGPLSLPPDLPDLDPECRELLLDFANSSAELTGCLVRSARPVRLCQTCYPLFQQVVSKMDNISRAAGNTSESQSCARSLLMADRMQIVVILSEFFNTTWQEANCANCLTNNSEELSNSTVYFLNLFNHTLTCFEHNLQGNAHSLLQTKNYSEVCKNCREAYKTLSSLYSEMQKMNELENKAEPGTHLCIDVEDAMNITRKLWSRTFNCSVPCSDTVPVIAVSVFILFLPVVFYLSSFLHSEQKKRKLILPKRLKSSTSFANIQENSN

Row | Target | log2 fold change (saracatinib) | log2 fold change (sotrastaurin) | log2 fold change (alvocidib) | log2 fold change (Tubastatin A) | log2 fold change [1] | log2 fold change (defactinib) | log2 fold change (rucaparib) | log2 fold change [2] | log2 fold change (encorafenib) | log2 fold change [3] | log2 fold change [4] | log2 fold change (filanesib) | log2 fold change (zotarolimus) | log2 fold change (idasanutlin) | log2 fold change (alisertib) | log2 fold change [5] | log2 fold change (gefitinib) | log2 fold change [6] | log2 fold change (lapatinib) | log2 fold change (pictilisib)
1 | NDUFAF6 (UniProt Q330K2) | -0.071 | -0.112 | -0.025 | -0.101 | 0.038 | -0.04 | -0.108 | -0.146 | 0.081 | 0.084 | 0.183 | -0.177 | -0.006 | 0.03 | -0.199 | -0.165 | -0.018 | 0.061 | -0.007 | 0
2 | MRPS27 isoform 2 (UniProt Q92552) | -0.107 | -0.089 | -0.078 | 0.06 | 0.071 | -0.012 | 0.069 | 0.108 | 0.109 | -0.045 | 0.062 | 0.029 | 0.068 | -0.124 | -0.05 | -0.024 | 0.016 | -0.014 | 0.036 | -0.038
3 | MXRA7 (UniProt P84157) | 0.127 | 0.027 | 0.048 | -0.02 | 0.007 | -0.104 | -0.093 | -0.033 | 0.008 | -0.025 | -0.248 | 0.135 | 0.023 | -0.066 | -0.017 | -0.007 | 0.058 | 0.067 | 0 | -0.053
4 | NELFA (UniProt Q9H3P2) | 0.004 | -0.023 | -0.193 | 0.216 | 0.078 | -0.094 | 0.261 | -0.014 | -0.039 | -0.213 | 0.031 | 0.035 | -0.084 | -0.117 | 0.092 | 0.105 | 0.36 | 0.017 | -0.079 | 0.076
5 | OXR1 (UniProt Q8N573) | -0.039 | -0.049 | -0.011 | 0.008 | -0.038 | -0.059 | -0.014 | -0.063 | 0 | 0.003 | -0.018 | -0.078 | 0.009 | -0.014 | -0.059 | 0.034 | 0.003 | 0.018 | 0.011 | 0.164
6 | MRPL34 (UniProt Q9BQ48) | -0.09 | 0 | 0.117 | 0.119 | 0.086 | 0.138 | 0.101 | 0.169 | 0.055 | 0.035 | -0.074 | 0.081 | 0.072 | 0.029 | -0.089 | -0.045 | -0.105 | -0.164 | 0.028 | -0.102
7 | OGFR (UniProt Q9NZT2) | -0.044 | -0.146 | -0.04 | 0.089 | -0.028 | -0.094 | 0.132 | 0.009 | 0.031 | -0.154 | -0.005 | 0.048 | 0.137 | -0.042 | -0.157 | 0.023 | -0.015 | -0.152 | 0 | 0.019
8 | MRPS15 (UniProt P82914) | -0.134 | -0.079 | -0.057 | 0.039 | -0.07 | 0.035 | 0.084 | 0.115 | 0.039 | -0.01 | 0.041 | 0.145 | 0.095 | -0.265 | -0.024 | 0.016 | -0.054 | 0.024 | 0.08 | -0.13
9 | PAAF1 (UniProt Q9BRP4) | 0.056 | 0.016 | -0.075 | -0.008 | -0.006 | -0.034 | 0.012 | -0.008 | -0.004 | 0.004 | -0.013 | -0.082 | -0.008 | -0.026 | -0.062 | 0.026 | -0.002 | 0.047 | 0.027 | 0.048
10 | OSTM1 (UniProt Q86WC4) | -0.038 | 0.007 | 0.001 | 0.031 | 0.19 | -0.048 | -0.015 | -0.086 | 0.022 | 0.002 | -0.012 | -0.122 | 0.007 | 0.002 | -0.015 | -0.09 | -0.066 | 0.002 | 0.056 | 0.055
11 | NDUFB8 (UniProt O95169) | -0.064 | 0.071 | -0.077 | -0.016 | 0.002 | -0.037 | 0.003 | -0.073 | 0.016 | -0.048 | -0.042 | 0.004 | -0.005 | 0.069 | -0.04 | -0.141 | -0.023 | 0.06 | -0.036 | -0.034
12 | NBN (UniProt O60934) | -0.008 | -0.03 | -0.197 | 0.191 | -0.065 | -0.159 | 0.006 | 0.049 | 0.003 | -0.019 | -0.039 | -0.007 | 0.039 | -0.053 | 0.057 | 0.028 | 0.03 | -0.019 | 0.008 | -0.035
13 | NOL7 (UniProt Q9UMY1) | -0.057 | 0.017 | 0.379 | 0.161 | 0.032 | 0.303 | 0.312 | 0.098 | 0.1 | -0.042 | -0.089 | 0.524 | -0.024 | 0.157 | -0.119 | -0.086 | -0.006 | -0.142 | 0.169 | -0.095
14 | MRPS25 (UniProt P82663) | -0.097 | -0.059 | -0.039 | 0.084 | -0.021 | -0.072 | 0.129 | 0.233 | -0.016 | -0.017 | 0.066 | 0.029 | 0.053 | -0.185 | -0.038 | -0.055 | 0.058 | -0.046 | 0.08 | 0.063
15 | NIPSNAP3B (UniProt Q9BS92) | 0.122 | 0.066 | -0.029 | 0.01 | 0.112 | -0.026 | 0.31 (active) | -0.088 | -0.289 | 0.008 | -0.033 | -0.168 | 0.013 | 0.046 | -0.046 | -0.071 | -0.138 | 0.009 | -0.09 | 0.002
16 | NGLY1 (UniProt Q96IV0) | -0.04 | -0.135 | -0.002 | -0.04 | 0.01 | -0.026 | 0.161 | 0.05 | 0.159 | -0.064 | 0.02 | 0.043 | -0.012 | 0.112 | -0.064 | 0.047 | 0.076 | -0.128 | 0.03 | 0.045

Reference: the supplement of paper PMC10849652
